Outcome and Potency data for 13 molecules are collected here from PubChem BioAssay (NCATS).

A short description of test [1]: Confirmation and Secondary Assay for Modulators of Hemoglobin Beta Chain Splicing at IVS2 705 locus (AID 930).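 Note: HeLa cells stably expressing the EGFP-705 splicing reporter; GFP fluorescence per well restored by corrected splicing of the IVS2-705 intron in EGFP; series mostly up to about 46 µM.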 The gist of the method:
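HeLa cells stably carrying EGFP interrupted by mutant beta-globin intron 2 (IVS2-705) treated 2 days at 37C with compound; 500 nM antisense PNA as control. Correct splicing read as total peak GFP intensity per well by laser-scanning cytometry.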

The nature of test [2]: qHTS Assay for Identification of Small Molecule Antagonists for Thrombopoietin (TPO) Signaling Pathway (AID 918). Note: potency is the fitted concentration of half-maximal effect; nearly all actives have a fitted effect of over 60% in size. To be noted: TPO-dependent cell signaling reporter, antagonist mode. The essentials:
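Antagonist mode at EC50 TPO (26 pM) in IL-3-free medium; murine Ba/F3 cells with human TPO receptor and GPIIb-promoter luciferase, 24 hrs at 37 C before luminescent detection.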
A general note: In qHTS, concentration-response curves come from the screen itself.

For test [3], the target named is Pyruvate kinase (Leishmania mexicana) (UniProt Q27686). The test can be described thus: qHTS Validation Assay for Inhibitors of Leishmania Mexicana Pyruvate Kinase (AID 945). The essentials: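 Eight-point qHTS titrations in triplicate, data normalized to DMSO neutral control. Reaction: 0.2 nM LmPYK E451W mutant, 0.5 mM PEP, 0.1 mM ADP, 7 mM MgCl2, pH 7.2, one hour at room temperature; luminescent ATP detection.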

For test [4], the target named is Pyruvate kinase PKM (Homo sapiens) (UniProt P14618). The test can be described thus: qHTS Assay for Activators of Human Muscle Pyruvate Kinase (AID 954; active = well fitted curve in the direction sought with a large enough effect, not every such curve was filed as active). The essentials:
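ATP production by PKM2 detected via luciferase luminescence after 1 h room-temperature reaction (0.1 nM enzyme, PEP at Km 0.5 mM, ADP 0.1 mM, pH 7.2 imidazole buffer). Inhibition scaled to no-enzyme control; activation referenced to 0.3 nM enzyme wells.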

Test [5] addresses Muscarinic acetylcholine receptor M1 (Rattus norvegicus) (UniProt P08482). The test can be described thus: qHTS Assay for Antagonists of Acetylcholine Muscarinic M1 Receptor: Kinetic Measurement of Intracellular Calcium Response (AID 943).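 Note: Fluo-4 calcium signal as peak divided by basal fluorescence over 4 min; series mostly up to about 35 µM; nearly all actives have a fitted effect of over 75% in size.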 The essentials:
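Quantitative HTS in CHO-M1 (rat receptor) cells: 10 min compound exposure ahead of 100 nM carbachol, Fluo-4 fluorescence followed 4 min, value expressed as peak-to-basal ratio.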

The structures appear in SMILES notation. Records with an inconclusive call do not appear. Entries that show only a call come without a potency. Calls of active or inactive are those of the source. Unless noted, calls come from the whole dose curve; as a rule, active = well fitted curve in the direction sought with a large enough effect; inconclusive = small, poorly fitted or top-dose-only effect, or another doubt; inactive = no such curve, though single readings can be large; an effect the other way counts as inactive or inconclusive.

Sequence of Pyruvate kinase PKM (Homo sapiens) (P14618 whole entry, looked up): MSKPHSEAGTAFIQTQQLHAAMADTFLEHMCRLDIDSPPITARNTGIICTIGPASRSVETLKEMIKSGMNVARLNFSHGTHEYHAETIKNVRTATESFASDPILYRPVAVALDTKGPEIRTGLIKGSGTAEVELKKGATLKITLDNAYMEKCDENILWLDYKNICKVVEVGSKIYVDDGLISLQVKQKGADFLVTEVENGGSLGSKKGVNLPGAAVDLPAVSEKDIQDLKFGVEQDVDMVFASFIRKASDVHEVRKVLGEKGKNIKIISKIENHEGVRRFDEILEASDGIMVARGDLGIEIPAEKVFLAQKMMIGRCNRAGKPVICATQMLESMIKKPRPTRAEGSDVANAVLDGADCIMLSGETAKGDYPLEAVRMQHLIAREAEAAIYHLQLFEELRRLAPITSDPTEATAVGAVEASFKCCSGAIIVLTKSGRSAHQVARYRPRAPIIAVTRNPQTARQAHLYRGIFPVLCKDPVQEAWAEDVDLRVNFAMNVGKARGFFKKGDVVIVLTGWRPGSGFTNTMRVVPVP
Sequence of Pyruvate kinase (Leishmania mexicana) (Q27686 2-499 E452W): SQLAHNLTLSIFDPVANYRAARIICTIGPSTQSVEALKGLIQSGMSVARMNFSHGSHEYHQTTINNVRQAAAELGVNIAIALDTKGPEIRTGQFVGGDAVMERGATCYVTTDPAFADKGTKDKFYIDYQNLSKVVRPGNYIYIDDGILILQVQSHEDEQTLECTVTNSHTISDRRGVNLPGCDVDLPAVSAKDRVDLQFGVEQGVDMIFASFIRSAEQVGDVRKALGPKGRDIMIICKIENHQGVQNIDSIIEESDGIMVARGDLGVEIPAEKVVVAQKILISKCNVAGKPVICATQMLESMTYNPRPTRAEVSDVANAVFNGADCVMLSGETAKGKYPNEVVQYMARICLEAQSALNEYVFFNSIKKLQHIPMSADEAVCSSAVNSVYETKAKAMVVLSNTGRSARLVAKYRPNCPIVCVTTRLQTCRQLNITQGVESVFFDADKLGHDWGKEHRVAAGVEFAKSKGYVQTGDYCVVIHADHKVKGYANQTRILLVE
Sequence of Muscarinic acetylcholine receptor M1 (Rattus norvegicus) (P08482 whole entry, looked up): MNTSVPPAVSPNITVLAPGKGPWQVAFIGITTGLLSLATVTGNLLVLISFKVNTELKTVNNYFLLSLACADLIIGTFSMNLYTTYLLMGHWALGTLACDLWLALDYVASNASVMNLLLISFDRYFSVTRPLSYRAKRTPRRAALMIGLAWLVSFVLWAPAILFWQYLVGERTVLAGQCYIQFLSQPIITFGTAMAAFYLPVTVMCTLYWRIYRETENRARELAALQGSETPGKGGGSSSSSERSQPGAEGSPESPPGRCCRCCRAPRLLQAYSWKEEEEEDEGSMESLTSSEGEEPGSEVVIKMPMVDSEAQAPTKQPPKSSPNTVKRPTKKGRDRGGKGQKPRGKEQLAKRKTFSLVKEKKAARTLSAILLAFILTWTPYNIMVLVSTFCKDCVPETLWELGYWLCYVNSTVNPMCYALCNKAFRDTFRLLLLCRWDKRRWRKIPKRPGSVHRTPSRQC

`CC(C)NCC(O)c1cc(O)cc(O)c1` (stereo not given): the molecule was called inactive in test [1].

For the molecule `CC(C)(C)NCC(O)c1cc(O)cc(O)c1` (stereo not given), the call in test [1] was inactive.

Regarding `O=C1NCN(c2ccccc2)C12CCN(CCCC(c1ccc(F)cc1)c1ccc(F)cc1)CC2`, the Potency in test [2] was 12.6 µM (active). The Potency entry in test [3] was “inactive”. In test [4], the result was inactive.

For `COCC(=O)O[C@]1(CCN(C)CCCc2nc3ccccc3[nH]2)CCc2cc(F)ccc2[C@@H]1C(C)C`, the Potency in test [2] is 12.6 µM (active). Besides, in test [4], the molecule was called inactive.

In the case of `COC(=O)C1=C(C)NC(C)=C(C(=O)OCCN(C)Cc2ccccc2)C1c1cccc([N+](=O)[O-])c1` (stereo not given), in test [1], the call was inactive.

Take `Cc1ccc(/C(=C\CN2CCCC2)c2ccccn2)cc1`: the result in test [1] was inactive.

With `O=C(CCCN1CCC(O)(c2cccc(C(F)(F)F)c2)CC1)c1ccc(F)cc1`, the molecule was classed as inactive in test [4].

Consider `COC(=O)[C@@H](N)Cc1ccc(O)c(O)c1`, for which the Potency result in test [5] and in test [3] was “inactive” throughout. For the same molecule, the result in test [4] was inactive.

With `CCCN(CCC)C(=O)C(CCC(=O)O)NC(=O)c1ccccc1` (stereo not given), in test [1], the outcome was inactive.

On to `COCCc1ccc(OCC(O)CNC(C)C)cc1` (stereo not given), for which, in test [1], the call was inactive.

As to `CN(C)CCCN1c2ccccc2Sc2ccccc21`, the result in test [1] and in test [4] was inactive. For the same molecule, in test [3], the Potency entry is “inactive”.

As for `c1ccc2c(c1)CCCC2C1=NCCN1` (stereo not given), in test [1], the molecule was called inactive.

With `OC(CCN1CCCCC1)(c1ccccc1)C1CCCCC1` (stereo not given), the outcome in test [1] was inactive.
